Compound activity as filed in PubChem BioAssay.
Only some compounds are listed: those with a hit (about 12% of all), similar ones and a draw of the others.
Sfp inh: Sfp phosphopantetheinyl transferase inhibition. Q9F4F7. Biochemical Sfp PPTase activity, qHTS. Potency, µM, actives largely listed as inhibitors. 3.5% of 310,000 active. AID 1490;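 further: the enzyme is Sfp with the accession as filed and its product quenches rhodamine fluorescence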
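Fluorescence-quenching assay: 15 nM Sfp-PPTase preincubated 15 min at room temperature with compound, then 5 uM rhodamine-CoA and 12.5 uM BHQ-2-labelled YbbR peptide added. Fluorescence (ex 525/em 598 nm) read at start and after 30 min; difference gives rate.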
BAZ2B block: inhibitors of human BAZ2B bromodomain | Potency, µM (doses to about 114 µM), most hits filed as inhibitors | AlphaScreen BAZ2B-H3K14Ac peptide displacement | 4.4% of 360,000 active | AID 504333; further: nearly all actives have a fitted effect of over 60% in size
Target sequence (Q9UIF8 whole entry, looked up): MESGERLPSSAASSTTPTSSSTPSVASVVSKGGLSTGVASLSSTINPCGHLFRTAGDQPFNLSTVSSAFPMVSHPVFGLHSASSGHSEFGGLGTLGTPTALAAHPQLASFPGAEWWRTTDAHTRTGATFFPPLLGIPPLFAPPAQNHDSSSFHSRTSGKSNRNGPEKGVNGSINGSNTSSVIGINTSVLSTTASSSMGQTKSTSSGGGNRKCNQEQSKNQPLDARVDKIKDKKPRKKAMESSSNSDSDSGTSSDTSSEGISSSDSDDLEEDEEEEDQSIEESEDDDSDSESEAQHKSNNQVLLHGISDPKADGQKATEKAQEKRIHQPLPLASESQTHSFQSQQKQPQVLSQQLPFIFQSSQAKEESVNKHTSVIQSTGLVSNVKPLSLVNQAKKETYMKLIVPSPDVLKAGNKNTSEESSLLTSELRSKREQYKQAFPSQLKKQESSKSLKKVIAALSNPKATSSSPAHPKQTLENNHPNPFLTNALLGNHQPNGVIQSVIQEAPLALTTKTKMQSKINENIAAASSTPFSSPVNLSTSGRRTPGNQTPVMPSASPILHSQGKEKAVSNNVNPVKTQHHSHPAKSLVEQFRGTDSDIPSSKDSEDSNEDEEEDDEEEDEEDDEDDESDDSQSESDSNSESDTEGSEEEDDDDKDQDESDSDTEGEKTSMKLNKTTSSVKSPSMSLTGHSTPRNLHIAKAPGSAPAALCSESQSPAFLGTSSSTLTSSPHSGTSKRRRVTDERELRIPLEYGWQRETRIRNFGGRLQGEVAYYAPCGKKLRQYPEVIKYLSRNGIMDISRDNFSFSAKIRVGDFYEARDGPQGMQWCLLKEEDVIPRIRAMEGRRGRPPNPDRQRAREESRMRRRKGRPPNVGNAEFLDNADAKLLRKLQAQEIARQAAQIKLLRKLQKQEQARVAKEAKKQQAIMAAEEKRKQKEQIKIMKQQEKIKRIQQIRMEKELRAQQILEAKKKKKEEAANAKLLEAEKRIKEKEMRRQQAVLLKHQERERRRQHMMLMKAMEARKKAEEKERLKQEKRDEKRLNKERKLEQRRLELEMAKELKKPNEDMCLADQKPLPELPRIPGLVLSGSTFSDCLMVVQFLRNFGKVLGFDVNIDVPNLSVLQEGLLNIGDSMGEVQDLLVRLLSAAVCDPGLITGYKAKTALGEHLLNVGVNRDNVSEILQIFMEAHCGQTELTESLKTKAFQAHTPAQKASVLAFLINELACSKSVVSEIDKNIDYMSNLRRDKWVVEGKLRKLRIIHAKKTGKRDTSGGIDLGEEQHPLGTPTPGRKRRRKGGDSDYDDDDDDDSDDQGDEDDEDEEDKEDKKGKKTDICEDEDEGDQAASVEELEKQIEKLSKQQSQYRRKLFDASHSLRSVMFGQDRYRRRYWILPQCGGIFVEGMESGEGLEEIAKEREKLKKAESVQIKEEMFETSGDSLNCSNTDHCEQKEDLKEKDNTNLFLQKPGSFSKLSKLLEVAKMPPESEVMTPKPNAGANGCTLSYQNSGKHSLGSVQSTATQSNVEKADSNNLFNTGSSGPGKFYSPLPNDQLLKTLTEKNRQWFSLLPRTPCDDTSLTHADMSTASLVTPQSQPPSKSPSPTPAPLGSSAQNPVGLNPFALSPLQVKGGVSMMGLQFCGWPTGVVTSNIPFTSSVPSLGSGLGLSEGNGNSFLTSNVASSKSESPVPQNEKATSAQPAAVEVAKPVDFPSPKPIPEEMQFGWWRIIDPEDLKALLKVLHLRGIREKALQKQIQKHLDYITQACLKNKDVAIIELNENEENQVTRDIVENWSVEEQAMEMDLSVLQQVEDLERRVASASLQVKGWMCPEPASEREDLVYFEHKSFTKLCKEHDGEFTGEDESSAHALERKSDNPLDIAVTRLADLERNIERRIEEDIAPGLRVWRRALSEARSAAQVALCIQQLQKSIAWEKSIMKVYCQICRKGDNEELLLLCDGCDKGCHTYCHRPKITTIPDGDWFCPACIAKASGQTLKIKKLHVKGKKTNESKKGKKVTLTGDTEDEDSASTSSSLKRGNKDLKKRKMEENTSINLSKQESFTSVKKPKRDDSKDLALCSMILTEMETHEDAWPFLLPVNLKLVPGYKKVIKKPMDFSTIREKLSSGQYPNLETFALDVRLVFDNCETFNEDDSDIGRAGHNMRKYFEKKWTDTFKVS
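Protein-peptide AlphaScreen: BAZ2B 50 nM, b-H3K14Ac 50 nM, 1x PBS pH 7.4 + 0.01% Tween-20. Preincubation 30 min RT; cpd 30 min RT (top 110 uM); beads 20 min RT, light-protected.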
HP1b chromo inh: HP1-beta chromodomain-methylated histone interaction inhibition. P83916. AlphaScreen HP1-beta / biotin-H3K9me3 peptide binding. Potency, µM (titrated, usually from 114 µM), actives largely listed as inhibitors. 0.56% of 390,000 active. AID 540317; further: nearly all actives have a fitted effect of over 70% in size
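HP1-beta protein (50 nM final) preincubated 30 min at room temperature with biotinylated H3(1-18)K9me3 peptide (50 nM) in PBS pH 7.4, 0.01% Tween-20, then compound added for 30 min. AlphaScreen streptavidin donor/nickel chelate acceptor beads (10 ug/mL final), 30 min dark, luminescence read.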
G9a inh: G9a (human) methyltransferase inhibition | Q96KQ7 | G9a H3K9 monomethylation, AlphaScreen, 2 h | Potency, µM (series often up to 102 µM), usual class: inhibitors | 8.8% of 350,000 active | AID 504332; further: nearly all actives have a fitted effect of over 75% in size
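Step 1: enzyme (final 20 nM) with compound, 15 min RT. Step 2: substrate peptide 500 nM and SAM 20 uM, 2 h RT. Step 3: anti-H3K9me1 antibody and AlphaScreen beads, 10 min, then plate read.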
TDP1 block: inhibitors of human tyrosyl-DNA phosphodiesterase TDP1 | 0.28% of 350,000 active | Q9NUW8 | Potency, µM (highest dose often 130 µM), most hits filed as inhibitors | recombinant TDP1, AlphaScreen DNA substrate cleavage; further: nearly all actives have a fitted effect of over 40% in size
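Steps: enzyme plus compound, 15 min RT; add biotin/phosphotyrosine-FITC oligonucleotide (15 nM final), react 5 min; add donor/acceptor beads (10 ug/ml final), 10 min; read AlphaScreen. Tdp1 at 1 nM final.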
JMJD2A Tudor inh: inhibitors of human JMJD2A Tudor domain; O75164; 4.4% of 390,000 active; Potency, µM (series often up to 114 µM), usual class: inhibitors; AlphaScreen JMJD2A-Tudor / H3K4me3 peptide binding; further: nearly all actives have a fitted effect of over 50% in size
Large screens that a line does not name were inactive; ! = not confirmed by another sample. The call rests on the fitted dose curve; in most records, active means well fitted curve in the direction sought with a large enough effect; inconclusive means small, poorly fitted or top-dose-only effect, or another doubt; inactive means no such curve, though single readings can be large; an effect the other way counts as inactive or inconclusive.

COc1ccc(C2C3=C(Nc4ncnn42)c2ccccc2CC3)cc1OC (stereo not given)	G9a inh inconclusive (no result: HP1b chromo inh, JMJD2A Tudor inh)
CCCCC(=O)Nc1ncc([N+](=O)[O-])s1	G9a inh inconclusive
COc1ccccc1-n1cc2c([N+](=O)[O-])cc([N+](=O)[O-])cc2n1	BAZ2B block inconclusive, G9a inh 10µM (no result: TDP1 block)
COc1ccc(O)c(/C=N/NC(=O)c2ccc(OCc3cccc(Br)c3)cc2)c1	BAZ2B block inconclusive, JMJD2A Tudor inh 35µM
CC(=O)OCC1(C)CN(c2ccccc2)N(C(C)=O)C1=O (stereo not given)	G9a inh 25.1µM
CC1CN(C(=O)c2ccc(NS(=O)(=O)c3ccc(F)c(F)c3)cc2)CC(C)O1 (stereo not given)	BAZ2B block inconclusive (no result: Sfp inh)
CCCSc1nnc2n(-c3ccc(OC)cc3)c(=O)c3c4c(sc3n12)COC(C(C)C)C4 (stereo not given)	none (no result: Sfp inh, TDP1 block)
NC(=O)CN1C(=O)/C(=c2\sc3nc(=O)c(Cc4ccccc4)nn3c2=O)c2ccccc21	Sfp inh 11.2µM, G9a inh 7.94µM (no result: TDP1 block)
C#CCOCCOCCOCCNc1nc(N2CCOCC2)nc(N2CCN(C(=O)[C@H](CC(N)=O)n3cc(C(N)[C@@H](C)CC)nn3)CC2)n1 (stereo not given in full)	none (no result: Sfp inh, BAZ2B block, G9a inh)
COC(=O)c1cccc(NC(=O)c2nsc3ccccc23)c1	G9a inh 4.5µM (no result: Sfp inh)
CCCC(=O)NC(c1ccc(OC)cc1)c1ccc2cccnc2c1O (stereo not given)	BAZ2B block 20µM, JMJD2A Tudor inh 79µM (no result: G9a inh)
COc1ccc(Oc2ncc3nc(-c4cn(C)c5ccccc45)c(=O)n(C4CC4)c3n2)cc1	none (no result: BAZ2B block, HP1b chromo inh, TDP1 block, JMJD2A Tudor inh)
O=C(c1ccco1)C(O)c1ccco1 (stereo not given)	G9a inh 50.1µM (no result: TDP1 block)
COC1=C/C(=C/c2c(O)c(C#N)c3ccccn23)C=CC1=O	Sfp inh inconclusive, BAZ2B block 50µM, HP1b chromo inh inconclusive, G9a inh inconclusive, JMJD2A Tudor inh 22µM
Oc1c(Br)cc(Cl)cc1C=Nc1ccccc1Br	G9a inh 4µM
CNC(=O)C1CCC(Cn2c(=O)[nH]c3ccsc3c2=O)CC1 (stereo not given)	none (no result: Sfp inh)
CC(=O)c1ccc(NC(=O)COC(=O)c2ccccc2N=Nc2ccc(N(C)C)cc2)cc1	BAZ2B block 5µM, HP1b chromo inh 32µM, G9a inh 13µM, JMJD2A Tudor inh 13µM
CCOc1ccccc1-n1c(SCC(=O)N2CCOCC2)nnc1-c1ccccn1	none
COC(=O)/C=C1/S/C(=N/NC(=O)c2ccccc2)NC1=O	G9a inh inconclusive
COc1ccc(CC(=O)N2CCN(C(=O)c3ccco3)CC2)cc1	G9a inh inconclusive
O=C(CC1C(=O)NCCN1Cc1cccc(Oc2ccccc2)c1)NCC1CCOCC1 (stereo not given)	G9a inh 44.7µM
CCN(CC)c1ccc(C=C2C(=O)OC3(CCCCC3)OC2=O)cc1	BAZ2B block inconclusive, G9a inh inconclusive
CC(=O)N1CCc2cc(S(=O)(=O)N3CCc4ccccc43)ccc21	none
O=C(NNc1c2ccccc2nc2ccccc12)C(O)c1ccccc1 (stereo not given)	JMJD2A Tudor inh inconclusive
O=C(CN1CCN(c2cccc(Cl)c2)CC1)Nc1nccs1	BAZ2B block inconclusive, G9a inh 39.8µM
COc1ccccc1/C=C1\SC(=O)N(CC(=O)N(C)C2CCS(=O)(=O)C2)C1=O (stereo not given)	none
CC1CN(CCOCCSc2ccc(Cl)cc2)CC(C)O1 (stereo not given)	BAZ2B block 50µM, HP1b chromo inh inconclusive, G9a inh inconclusive, JMJD2A Tudor inh 8.9µM (no result: TDP1 block)
Cc1cc(C)n(CC(=O)N2CCCC(N3CCN(Cc4ccc5c(c4)OCO5)CC3)C2)n1 (stereo not given)	G9a inh 79.4µM
N#Cc1nccnc1S(=O)(=O)c1cccs1	Sfp inh 7.1µM, G9a inh 4µM
COc1ccc(-n2cc(CNCc3cnc4ccccn34)c(-c3cccc(F)c3)n2)cc1	Sfp inh inconclusive, BAZ2B block 45µM (no result: G9a inh, TDP1 block)
NS(=O)(=O)c1ccc(N=Nc2ccc(=O)[nH]c2O)cc1	Sfp inh inconclusive, BAZ2B block 45µM, HP1b chromo inh 50µM, TDP1 block 45µM, JMJD2A Tudor inh 35µM
O=C(CSc1nc(=O)[nH]c2c1CCC2)NCc1ccccc1Cl	none (no result: Sfp inh)
CCCOc1ccc(-c2nc(SCC(=O)c3ccc(Cl)cc3)n[nH]2)cc1	G9a inh 14µM, JMJD2A Tudor inh inconclusive (no result: Sfp inh)
CNC(=S)NCc1ccc2[nH]c3c(c2c1)CCCC3	Sfp inh inconclusive, BAZ2B block 44.7µM, G9a inh 39.8µM
CC[n+]1c(C)sc2sc3ccccc3c21	Sfp inh 2.8µM, BAZ2B block 25µM, G9a inh 1µM (no result: HP1b chromo inh, JMJD2A Tudor inh)
Cc1ccc(NC(=O)CCC(=O)NNC(=O)C(C)(C)C)c(C)c1	none
Clc1ccc(OCCOCCN2CCc3ccccc3C2)c(Cl)c1	none
CCn1c(SCC(=O)c2ccc(CNC(C)=O)o2)nnc1-c1cccs1	Sfp inh 50µM, G9a inh 18µM, JMJD2A Tudor inh inconclusive (no result: TDP1 block)
COC(=O)c1ccc2c(=O)n(CCCN3CCCC3=O)c(=S)[nH]c2c1	BAZ2B block 71µM, JMJD2A Tudor inh inconclusive
COc1ccc2c(CC#N)c[nH]c2c1	none
COc1ccc(S(=O)(=O)c2nnn(-c3cccc(Cl)c3)c2N)cc1	none
Nn1c(SC/C=C/c2ccccc2)nnc1-c1ccncc1	G9a inh 14.1µM, JMJD2A Tudor inh inconclusive
Cc1ccccc1NC(=O)CSc1nc(N)c2c3c(sc2n1)CSC(C)(C)C3	BAZ2B block inconclusive, HP1b chromo inh 79µM, G9a inh inconclusive
Cc1ccc2nc(C(Cl)(Cl)Cl)nc(N/N=C/c3ccc([N+](=O)[O-])cc3)c2c1	none (no result: Sfp inh, BAZ2B block, G9a inh, TDP1 block)
